# Only some compounds are listed: those with a hit (about 5.7% of all), similar ones and a draw of the others.
# B2AR arrestin: qHTS assay of beta-arrestin-biased ligands of beta2-adrenergic receptor. beta-arrestin recruitment to beta2AR, cell-based reporter. Potency, µM (highest dose often 46.1 µM), usual class: activators. 330,000 tested, 0.02% active; also: nearly all actives have a fitted effect of over 65% in size
# NPSR antag: qHTS Assay for Antagonists of the Neuropeptide S Receptor: cAMP Signal Transduction; Q6W5P4; CHO-NPSR cells, cAMP TR-FRET, antagonist mode; Potency, µM (top dose mostly 38.3 µM), actives largely listed as inhibitors; 220,000 tested, 1% active; also: nearly all actives have a fitted effect of over 50% in size
# Gal4-VP16 FLuc: VP16 counterscreen qHTS for inhibitors of ROR gamma transcriptional activity; Drosophila S2 Gal4-VP16 UAS-luciferase, luminescence, 20 h; Potency, µM (series often up to 53.6 µM), usual class: inhibitors; 310,000 tested, 3.5% active; AID 2546, 2010;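 also: Gal4-VP16 expression switched on by copper sulfate through the metallothionein promoter; nearly all actives have a fitted effect of over 50% in size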
# RORg inh: qHTS for inhibitors of ROR gamma transcriptional activity; Nuclear receptor ROR-gamma (Mus musculus), P51450; Drosophila S2 Gal4-RORgamma UAS-luciferase reporter, 20 h; Potency, µM (series often up to 53.6 µM), usual class: inhibitors; 310,000 tested, 5.4% active; AID 2551, 2010; also: nearly all actives have a fitted effect of over 60% in size
# Target sequence (P51450 whole entry, looked up, the tested form may be a part): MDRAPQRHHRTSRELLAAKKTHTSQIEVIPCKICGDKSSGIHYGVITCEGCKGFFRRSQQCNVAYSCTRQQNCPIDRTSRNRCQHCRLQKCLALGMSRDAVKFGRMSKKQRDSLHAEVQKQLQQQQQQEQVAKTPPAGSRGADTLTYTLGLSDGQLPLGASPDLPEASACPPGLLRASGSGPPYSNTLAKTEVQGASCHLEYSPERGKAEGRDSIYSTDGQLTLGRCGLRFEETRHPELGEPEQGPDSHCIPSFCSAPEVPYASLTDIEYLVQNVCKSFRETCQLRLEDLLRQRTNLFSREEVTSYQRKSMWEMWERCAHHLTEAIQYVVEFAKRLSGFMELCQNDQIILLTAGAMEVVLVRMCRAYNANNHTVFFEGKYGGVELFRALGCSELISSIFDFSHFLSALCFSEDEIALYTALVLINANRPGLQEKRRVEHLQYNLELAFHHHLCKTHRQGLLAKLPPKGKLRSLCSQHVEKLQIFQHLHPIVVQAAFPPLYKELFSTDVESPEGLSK
#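 Drosophila S2 cells stably expressing Gal4-DBD/mouse RORγ fusion under metallothionein promoter plus UAS-luciferase; compound 1 h, then 700 uM CuSO4 induction for 20 h at ambient temperature; inhibition read as reduced luminescence.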
# A number is an active result; . = inactive; ? = inconclusive; / = no result shown; [ ] = dose if it differs, or a comment. Calls follow the shape of the dose curve; as a rule, active = well fitted curve in the direction sought with a large enough effect; inconclusive = small, poorly fitted or top-dose-only effect, or another doubt; inactive = no such curve, though single readings can be large; an effect the other way counts as inactive or inconclusive.
SMILES,B2AR arrestin,NPSR antag,Gal4-VP16 FLuc,RORg inh
Cc1cc(C)cc(NC(=S)NCC2CCCO2)c1 (stereo not given),.,.,35µM,11µM
COc1cccc(CNc2ccc(Br)cn2)c1O,.,.,?,.
COc1ccc(/C=C2\Oc3cc(OCC(N)=O)ccc3C2=O)cc1OC,.,/,?,.
Cc1ccc(C(=O)Nc2nccs2)cc1S(=O)(=O)N1CCCCC1,.,.,?,14.1µM
COc1ccc(C(=O)N2CCC[C@@]3(CCN(Cc4ccc(C#N)cc4)C3)C2)cc1,/,/,.,.
COc1cccc(CN2CCN(Cc3cccc4c3OCO4)CC2CCO)c1 (stereo not given),.,.,7.94µM,7.08µM
O=C(c1ccc(Cl)cc1)n1c(NCc2ccccc2)n[nH]c1=S,.,.,.,.
CCOc1cc(/C=N/NC(=O)c2ccccn2)ccc1OC(=O)c1ccc(F)cc1,.,/,?,18µM
Clc1ccccc1/C=C/c1nc(-c2cccnc2)no1,.,.,.,2µM
CCOc1ccc(S(=O)(=O)NCc2ccncc2)cc1,.,.,.,.
COc1ccc(-n2ccnc(SCC(=O)NCc3ccc(C)cc3)c2=O)cc1Cl,.,/,/,/
Cc1ccc(/C=N/NC(=O)c2cccs2)o1,.,.,?,?
COc1cc2nc(=S)n3[nH]c(COc4ccccc4C)nc3c2cc1OC,.,.,0.4µM,0.2µM
COc1cc(/C=N/NC(=S)NCCN2CCOCC2)ccc1O,.,.,.,?
Cc1cc(NCc2ccccn2)n2nc(C)c(-c3ccccc3)c2n1,.,.,0.32µM,0.71µM
CCOc1ccc(/C=N/NC(=O)c2csc(C)c2C)c(OCC)c1,.,.,.,13µM
O=C(O)c1cc(O)c2c(c1)[C@@H]([C@H]1c3cc(C(=O)O)cc(O)c3C(=O)c3c(O[C@@H]4O[C@H](CO)[C@@H](O)[C@H](O)[C@H]4O)cccc31)c1cccc(O[C@@H]3O[C@H](CO)[C@@H](O)[C@H](O)[C@H]3O)c1C2=O,.,/,/,/
CCOc1ccc(NC(=S)NC(=O)/C=C/c2ccc(OC)c(OC)c2)c([N+](=O)[O-])c1,.,.,2.5µM,1.1µM
O=C(NC(=S)Nc1nc(-c2cccc([N+](=O)[O-])c2)cs1)c1cc(Cl)ccc1Cl,.,.,.,?
COC(=O)[C@@H](Cc1c[nH]c2ccccc12)NC(=O)c1ccc2c(c1)OCO2,.,/,?,8.91µM
CC[C@H](C)[C@H](N)C(=O)N[C@H](C(=O)N[C@@H](CO)C(=O)N[C@@H](C)C(=O)N[C@H](C(=O)N[C@H](C(=O)NCC(=O)N[C@H](C(=O)N[C@@H](CC(C)C)C(=O)O)[C@@H](C)CC)C(C)C)C(C)C)[C@@H](C)CC,/,/,.,.
COc1ccc(C)cc1Nc1n[n+](-c2ccccc2)c(-c2c(Cl)cccc2Cl)s1,.,/,15.8µM,7.08µM
C=CCNC(=O)/C(C#N)=C/c1ccccc1Cl,.,.,.,.
C/C(=N\Nc1ccccn1)c1ccc(N2CCOCC2)cc1,.,.,?,7.1µM
CCCC(=O)NC(c1ccccc1OC)c1ccc2cccnc2c1O (stereo not given),?,.,2.2µM,5µM
SMILES,B2AR arrestin,NPSR antag,Gal4-VP16 FLuc,RORg inh
Cc1ccc(S(=O)(=O)N2CCOCC2)cc1NC(=O)COC(=O)Cn1c(C)csc1=O,.,/,/,/
C[C@@H](NC(=O)c1nc[nH]c1C(=O)NCCCCCNC(=O)OC(C)(C)C)c1ccccc1,.,/,/,/
COc1ccc(N/C=C/C(=O)c2ccc(Cl)cc2)cc1,.,.,.,.
Cc1cc(/C=N/NC(=O)c2ccncc2)c(C)n1-c1ccccc1,.,.,?,10µM
CC1CCCCN1S(=O)(=O)c1ccc(C(=O)Nc2ccccc2-c2nc3ccccc3[nH]2)cc1 (stereo not given),.,.,.,.
COc1ccccc1NC(=S)NC(=O)c1ccc(Cn2cc(Br)cn2)cc1,.,.,?,7.9µM
Oc1c(-c2cc(-c3ccco3)[nH]n2)ccc2ccccc12,.,.,14.1µM,6.31µM
Cc1cccc(C)c1-n1c(C)cc(/C=N/NC(=O)CSc2ncccn2)c1C,.,.,16µM,?
CC(C)OCCCNC1=C(Cl)C(=O)c2ccccc2C1=O,.,10µM,?,.
Cc1cc(C)c2c(c1)/C(=N/NC(=O)c1ccc(O)cc1)CCC2,.,.,?,?
Cn1c(=O)c2c(nc(NCc3ccc4c(c3)OCO4)n2Cc2ccc(F)cc2)n(C)c1=O,.,.,10µM,.
CCOc1cc(/C=N/NC(=O)c2ccncc2)ccc1OC(=O)c1ccccc1,.,/,.,.
COc1cc([N+](=O)[O-])cc(/C=N/NC(=O)c2ccc(C)nc2)c1O,.,.,0.63µM,0.89µM
S=c1[nH]nc(COc2ccccc2)n1/N=C/c1ccncc1,.,.,.,10µM
C#Cc1ccc([C@@H]2C=C(C(=O)OCC=C)O[C@H](OCc3ccc(CO)cc3)C2)cc1,.,.,.,.
O=C(COc1cccc2cccnc12)NNC(=S)Nc1ccccc1,.,.,.,0.891µM
CC1=Nc2ccccc2/C1=C/c1nc(-c2ccc(C)s2)oc1O,.,.,?,.

# Compound activity from PubChem BioAssay.
